Data reported in PubChem BioAssay (Tox21).
Values joined by “and” are separate entries in the source; they are usually repeats but may differ in a detail not shown here. Equal values may be shown once. Results filed as inconclusive are left out. A call without a number means that no potency is given here. Active and inactive are the calls of the source. Calls come from the whole dose curve; as a rule, active = well fitted inhibition curve with a large enough effect in the repeat runs; inconclusive = weak or mixed curves; inactive = no such curve, though single readings can be large or run the other way.

Test: qHTS assay to identify small molecule antagonists of the thyroid receptor (TR) signaling pathway (AID 743065); note: nearly all actives have a fitted effect of over 55% in size
Settings: GH3.TRE-Luc, T3-stimulated luciferase inhibition, 23.5 h; series mostly up to 70.3 µM
From the text: U.S. Tox21 Program National Center for Advancing Translational Sciences [NCATS] NIH Chemical Genomics Center [NCGC] U.S. Environmental Protection Agency [EPA] National Institutes of Environmental Health Sciences [NIEHS] National Toxicology Program [NTP] U.S. Food and Drug Administration [FDA] Tox21 Assay Overview: Thyroid receptor (TR), a nuclear hormone receptor, plays an important role in development, proliferation, differentiation, metabolism, brain function, and cardiovascular system. […] To profile the Tox21 10K compound library in TR signaling, a cell-based GH3-TRE-Luc assay (GH3.TRE-Luc cell line, developed by the laboratory of Dr. Albertinka J. Murk, Wageningen University) was used to measure the inhibition of TR. GH3 (rat pituitary tumor) cells stably expressing a TR activity sensor consisting of two TR response elements and a luciferase reporter gene.
Tox21 Assay Protocol Summary: GH3.TRE-Luc cells were dispensed at 1500 cells/4 uL/well into 1536-well white solid bottom plates using a Multidrop Combi dispenser (Thermo Fisher Scientific Inc., Waltham, MA). After the assay plates were incubated at 37 C for 4 hours, 23 nL of library compound or DMSO controls was transferred to the assay plates by a pintool station (Kalypsys, San Diego, CA), followed by addition of 1 ul of T3 (1 nM, final concentration in the wells) to stimulate TR transactivation. The assay plates were incubated at 37 C for 23.5 h, and then 1 uL of CellTiter-Fluor reagent (Promega, Madision, WI) of measuring cytotoxicity was added to each well using a Bioraptr Flying Reagent Dispenser (FRD) workstation (Beckman Coulter, Indianapolis, IN, USA). The plates were incubated at 37 C and 5% CO2 for additional 30 min, and fluorescence intensity was measured by a ViewLux plate reader (PerkinElmer, Shelton, CT). For measuring luciferase reporter gene activity, 4 uL of ONE-Glo Luciferase Assay reagent (Promega) was added to each well using a Bioraptr FRD (Beckman Coulter), followed by 30 min incubation at room temperature. The luminescence intensity of plates was recorded by a ViewLux plate reader (PerkinElmer, Shelton, CT).
Potency is the fitted concentration of half-maximal effect.

Structure (SMILES) | Potency
CC(Cc1ccccc1)NCc1ccccc1Cl (stereo not given) | inactive
Cc1ccc(N)c(C)c1 | inactive
Oc1cccc(Cl)c1 | inactive
NC(=O)CF | inactive
CCC1CCC(=O)O1 (stereo not given) | inactive
CC(=O)OC(c1ccccc1)C(Cl)(Cl)Cl (stereo not given) | inactive
COc1cc(C[C@@H](C)N)c(OC)cc1Br | 56 µM (active)
CCCCCCCCCCCCN(C)C | inactive
Nc1ccccc1C(=O)OCCc1ccccc1 | inactive
CCOP(=S)(OCC)Oc1ccc(S(C)=O)cc1 (stereo not given) | inactive
O=C(Cl)OCCOCCOC(=O)Cl | inactive
C=CC(C)(CCC=C(C)C)OC(=O)c1ccccc1N (stereo not given) | inactive
O=C(O)C(F)(F)C(F)(F)C(F)(F)C(F)(F)C(F)(F)F | inactive
C=CCc1ccccc1O | inactive
CN(C)c1ccc(N=O)cc1 | 5.46 µM (active) and 12.2 µM (active)
NP(N)(=O)NC(=O)c1ccc(F)cc1 | inactive
CON(C)C(=O)Nc1ccc(Cl)cc1 | inactive
CCCCNC(=O)OCC#CI | 9.64 µM (active) and 4.86 µM (active)
Cc1cccc(C)c1NC1=NCCCS1 | inactive
OC[P+](CO)(CO)CO | inactive

Structure (SMILES) | Potency
COc1ccc(C(O)(c2cncnc2)C2CC2)cc1 (stereo not given) | inactive
CC(Oc1cccc(Cl)c1)C(=O)O (stereo not given) | inactive
FC(F)OC(F)(F)C(F)Cl (stereo not given) | inactive
CCOP(=O)(O)C(N)=O | inactive
O=C(Cc1ccccc1)OCCc1ccccc1 | inactive
C[C@H]1O[C@H](OC2[C@@H](O)[C@@H](O)C(O)[C@H](O)[C@H]2O)[C@@H](N)C[C@@H]1N=C(N)C(=O)O (stereo not given in full) | inactive
O=CC=O | inactive
COc1ccccc1N1CCNCC1 | inactive
C#C[C@]1(O)CC[C@H]2[C@@H]3CCC4=CC(=O)CCC4=C3C=C[C@@]21CC | 23.7 µM (active)
c1ccc2c(c1)-c1cccc3cccc-2c13 | inactive
CC(C)(c1ccccc1)c1cc(-n2nc3ccccc3n2)c(O)c(C(C)(C)c2ccccc2)c1 | inactive
O=C=NC1CCCCC1 | inactive
C[C@]12C=CC3=C4CCC(=O)C=C4CC[C@H]3[C@@H]1CC[C@@H]2O | 30.4 µM (active)
CCOC(=O)c1cn2nc(OP(=S)(OCC)OCC)cc2nc1C | inactive
CCC(C)Cl (stereo not given) | inactive
C1CS1 | inactive
FC(Cl)(Cl)C(F)(Cl)Cl | inactive
CCCCC(CC)COC(=O)c1c(Br)c(Br)c(Br)c(Br)c1C(=O)OCC(CC)CCCC (stereo not given) | inactive
O=C(Cc1ccccc1)c1ccccc1 | inactive
OCC1CO1 (stereo not given) | inactive
